# GLS inhibitor: inhibitors of human glutaminase (GLS) | O94925 | GLS enzymatic activity, qHTS titration | Potency, µM (titrated, usually from 45.5 µM), for inactives: top-dose activity change, negative = inhibition, hits mostly inhibitors | 410,000 compounds, 0.21% hits | AID 624170; also: % is scaled to controls: 0 for no effect and ±100 for the full control effect
# Target sequence (O94925 whole entry, looked up): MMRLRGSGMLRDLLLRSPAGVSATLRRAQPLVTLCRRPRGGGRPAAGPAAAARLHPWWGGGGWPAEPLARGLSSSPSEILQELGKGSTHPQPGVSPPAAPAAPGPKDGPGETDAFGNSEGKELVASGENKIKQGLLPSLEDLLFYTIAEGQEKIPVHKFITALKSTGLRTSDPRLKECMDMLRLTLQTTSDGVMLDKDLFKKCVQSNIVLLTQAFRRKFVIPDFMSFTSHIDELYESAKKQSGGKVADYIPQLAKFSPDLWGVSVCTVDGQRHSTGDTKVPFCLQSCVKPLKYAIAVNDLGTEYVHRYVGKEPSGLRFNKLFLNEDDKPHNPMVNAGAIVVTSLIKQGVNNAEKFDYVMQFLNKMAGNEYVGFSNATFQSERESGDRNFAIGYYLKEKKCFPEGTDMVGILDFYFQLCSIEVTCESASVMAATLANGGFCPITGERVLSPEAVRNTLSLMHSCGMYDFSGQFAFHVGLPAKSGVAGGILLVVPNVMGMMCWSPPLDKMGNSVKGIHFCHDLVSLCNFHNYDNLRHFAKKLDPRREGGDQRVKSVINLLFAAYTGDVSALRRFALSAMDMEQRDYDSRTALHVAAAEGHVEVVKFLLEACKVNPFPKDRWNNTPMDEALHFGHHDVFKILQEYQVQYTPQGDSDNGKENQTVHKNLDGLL
#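 Compounds were pin-transferred onto hKGA, after which L-glutamine (1 mM solution) and a detection mix of glutamate oxidase, HRP and Amplex Red were added. Initial and 30 min RT fluorescence reads were collected.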
# G9a inh: G9a (human) methyltransferase inhibition. Potency, µM (top dose mostly 102 µM), without a hit: at the highest dose activity, negative = inhibition, most hits filed as inhibitors. 350,000 compounds, 8.8% hits. G9a H3K9 monomethylation, AlphaScreen, 2 h; also: % is scaled to controls: 0 for no effect and ±100 for the full control effect; nearly all actives have a fitted effect of over 75% in size
#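 Signal arises when biotinylated H3K9 peptide, once monomethylated, bridges streptavidin donor and antibody-captured acceptor beads. Enzyme at 20 nM was preincubated 15 min with test compounds; peptide 500 nM and SAM 20 uM then reacted for 2 h.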
# HP1b binding inh: blocks HP1-beta chromodomain binding to methylated histone tails; AID 540317; AlphaScreen HP1-beta / biotin-H3K9me3 peptide binding; 390,000 compounds, 0.56% hits; Potency, µM (highest dose often 114 µM), for the others: at the top dose activity change, negative = inhibition, usual class: inhibitors; also: nearly all actives have a fitted effect of over 70% in size
#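 HP1-beta protein (50 nM final) preincubated 30 min at room temperature with biotinylated H3(1-18)K9me3 peptide (50 nM) in PBS pH 7.4, 0.01% Tween-20, then compound added for 30 min. AlphaScreen streptavidin donor/nickel chelate acceptor beads (10 ug/mL final), 30 min dark, luminescence read.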
# JMJD2A Tudor: JMJD2A Tudor domain (human) inhibition | O75164 | AlphaScreen JMJD2A-Tudor / H3K4me3 peptide binding | Potency, µM (series often up to 114 µM), inactives show at the highest dose activity change, negative = inhibition, usual class: inhibitors | 390,000 compounds, 4.4% hits | AID 504339; also: % is scaled to controls: 0 for no effect and ±100 for the full control effect; nearly all actives have a fitted effect of over 50% in size
# BAZ2B block: BAZ2B (human) inhibition. Potency, µM (top dose mostly 114 µM), for inactives: top-dose activity change, negative = inhibition, hits mostly inhibitors. Q9UIF8. 360,000 compounds, 4.4% hits. AlphaScreen BAZ2B-H3K14Ac peptide displacement; also: % is scaled to controls: 0 for no effect and ±100 for the full control effect; nearly all actives have a fitted effect of over 60% in size
#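 Compounds, titrated to a top concentration of 110 uM, were incubated 30 min at room temperature with preformed BAZ2B/acetyl-K14 H3 peptide complex (50 nM each). Proximity signal was measured by AlphaScreen after 20 min with beads.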
# Numbers without * were called inactive; ? = inconclusive; / = not tested or not shown; ! = repeats disagree; [ ] = another dose, or the depositor's remark. The list is not random: actives were taken first. Their share in the collection is about 10%. Calls follow the shape of the dose curve; as a rule, active = well fitted curve in the direction sought with a large enough effect; inconclusive = small, poorly fitted or top-dose-only effect, or another doubt; inactive = no such curve, though single readings can be large; an effect the other way counts as inactive or inconclusive. Potency is read from the fitted curve at half-maximal effect.
SMILES,GLS inhibitor,G9a inh,HP1b binding inh,JMJD2A Tudor,BAZ2B block
CC(=O)N1c2ccc(S(=O)(=O)NCCC(=O)Nc3ccc(Br)c(C)c3)cc2CC1C (configuration not stated),-1.6%,-0.4%[59 µM],26.3%,-14.7%,-11.9%
COc1ccc(-c2csc(NC(=O)CSc3nc(C)nc4sc(C(=O)O)c(C)c34)n2)cc1,16.1%,/,22.4µM*,22.4µM*,50.1µM*
CN(CC(=O)Nc1cccc(F)c1)C(=O)CN1C(=O)C2CC=CCC2C1=O (configuration not stated),-8.4%,?,29.4%,-5.5%,7.0%
COc1ccc(OC)c(C(=O)CSc2nc3ncccc3[nH]2)c1,9.8%,50.1µM*,10.5%,3.9%[57.1 µM],-33.5%
Cn1cccc1/C=N/n1c(-c2ccco2)n[nH]c1=S,-13.9%,/,16.5%,20µM*,?
O=c1c2ccccc2cnn1Cc1n[nH]c(=S)n1-c1ccc(F)c(Cl)c1,-0.8%,3.16µM*,31.8%,7.94µM*,-24.9%
COc1ccc(/C=N\Nc2ccc([N+](=O)[O-])cc2[N+](=O)[O-])c(C(=O)O)c1OC,11.9%,25.1µM*,?,50.1µM*,-37.7%
CC(=O)c1ccc(Sc2nnnn2-c2ccccc2)c([N+](=O)[O-])c1,-1.3%,?,-2.4%,-23.2%,?
CC1CCN(CC(O)COC2CC(C)CC(C)(C)C2)CC1 (configuration not stated),-4.6%,/,64.0%,6.4%,/
CC1=C(/C=N/Nc2ccc([N+](=O)[O-])cc2[N+](=O)[O-])C(C)(C)CCC1,2.0%,20µM*,8.91µM*,2.82µM*,3.55µM*
CCN1CCN(Cc2ccc(NC(=O)c3cc(NC(=O)c4cc(C)on4)cc(OC)c3)cc2C(F)(F)F)CC1,3.1%,44.7µM*,25.3%,?,?
CCOC(=O)C1=C(C)N=c2s/c(=C\c3ccc(OCC(=O)O)cc3)c(=O)n2C1c1ccccc1OC (configuration not stated),21.4%,-35.5%[2.33 µM],-19.2%,89.1µM*,79.4µM*
COc1cc(NC(=O)c2ccc3c(Cl)c4c(nc3c2)CCC4)cc(OC)c1OC,-15.1%,28.2µM*,17.8%,-20.9%,-3.0%
O=c1c2oc3ccccc3c2n(Cc2cccc(C(F)(F)F)c2)c(=O)n1Cc1ccc2c(c1)OCO2,6.7%,?,51.5%,-0.4%,-27.3%
C/C(=N\Nc1cccc(C(F)(F)F)c1)c1ccc(O)cc1,?,8.91µM*,?,44.7µM*,?
CCCCOc1ccc(S(=O)(=O)NCc2csc(-c3ccc(OC)cc3)n2)cc1,-11.6%,7.2%[59 µM],55.0%,-7.0%,5.3%
O=[N+]([O-])c1ccc(C=NNc2ccccc2)cc1,?,/,?,25.1µM*,/
COc1ccc(CNC(=O)Cn2c(=O)nc(-c3ccccc3F)c3cc(Cl)ccc32)cc1,-8.0%,-33.1%[12.7 µM],26.2%,-5.0%,-18.9%
O=C(O)CC(NC(=S)NCc1ccccc1)C(=O)O (configuration not stated),-1.7%,?,35.6%,-2.1%,-16.1%
CCN(CC)CCC(c1ccc(N(C)C)cc1)c1c(OC)cc(OC)c2c(C)cc(=O)oc12 (configuration not stated),/,/,?,35.5µM*,/
CSCCC(NS(=O)(=O)c1ccc2c(c1)oc(=O)n2C)C(=O)N1CCN(c2cc(Cl)ccc2C)CC1 (configuration not stated),-0.9%,-27.5%[59 µM],2.4%,-22.4%,-9.5%
O=C(NC(=S)NCc1ccncc1)c1ccccc1,1.1%,/,22.3%,-10.3%,-4.5%
Cc1ccsc1/C=N/n1c(-c2ccccn2)n[nH]c1=S,?,2.24µM*,32.1%,3.16µM*,8.91µM*
Clc1c(-c2nnc3n2CCC3)sc2ccccc12,4.1%,3.1%[59 µM],24.3%,-2.9%,-4.1%
COc1ccc2[nH]c(=O)c(CN(CCN3CCCC3)C(=O)Nc3ccccc3Cl)cc2c1,2.7%,50.1µM*,11.0%,-22.6%,-5.5%
C[n+]1ccccc1/C=C/c1ccc([N+](=O)[O-])cc1,0.2%,25.1µM*,34.5%,-6.2%,-15.3%
CCCCC(=O)NC(c1ccc(Cl)cc1)c1ccc2cccnc2c1O (configuration not stated),59.5%,/,12.2%,56.2µM*,/
N#CC(=C1C=CC(=NO)C(Cl)=C1)c1ccc(Cl)cc1,-4.5%,/,?,20µM*,/

# Bioassay records deposited in PubChem BioAssay by National Center for Advancing Translational Sciences (NCATS).
